Hits are enriched below; roughly 19% of the tested compounds scored in any of these assays.
DT40 TDP1 CPT: DT40-hTDP1 cell growth loss with CPT; chicken DT40 Tdp1-/-;hTDP1 cells + 20 nM CPT, ATP luminescence, 48 h; Potency, µM (series often up to 46.2 µM), inactives show at the top dose activity change, negative = growth inhibition, actives largely listed as inhibitors; hit rate 12% among 420,000; AID 686979; further: potency means the concentration at half of the fitted maximal effect; nearly all actives have a fitted effect of over 55% in size
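Cell growth measured by CellTiter-Glo luminescence after a minimum 48 h, 37 C compound exposure with 20 nM CPT in Tdp1-knockout DT40 cells stably expressing hTDP1, seeded 400/well; qHTS titration format.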
uPA surface inh: cell surface uPA generation inhibition; cell surface uPA generation assay, qHTS; Potency, µM (top dose mostly 38.3 µM), without a hit: top-dose activity change, negative = inhibition, usual class: inhibitors; hit rate 0.31% among 330,000; active means well fitted inhibition curve with a large enough effect; inconclusive means small, poorly fitted or top-dose-only effect; inactive means no such curve, though single readings can be large or run the other way; tested in mouse RAW 264.7 cells; further: potency means the concentration at half of the fitted maximal effect; nearly all actives have a fitted effect of over 55% in size
TDP1 cell noCPT: qHTS for Inhibitors of human tyrosyl-DNA phosphodiesterase 1 (TDP1): qHTS in cells in absence of CPT | DT40 Tdp1-/- hTDP1 cells, no CPT, ATP luminescence, 48 h | Potency, µM (titrated, usually from 46.2 µM), without a hit: at the highest dose activity change, negative = growth inhibition, most hits filed as inhibitors | hit rate 15% among 420,000; further: potency means the concentration at half of the fitted maximal effect; nearly all actives have a fitted effect of over 55% in size
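Compound effects on proliferation are scored in DT40 Tdp1-/-;hTDP1 cells in the absence of CPT. ATP levels (CellTiter-Glo luminescence) are recorded after a ≥48 hr, 37 °C incubation.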
IL-1B inflam inh: blocks inflammasome-driven IL-1 beta release; AID 743279; activity change, % at 57.5 µM; THP-1 LPS/ATP IL-1B secretion, AlphaLISA, 16 h; stronger effect = lower value; hit rate 4.7% among 360,000; in the data active means activity change below about -50%; inconclusive means mostly about -30% to -49%
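Secreted IL-1B measured by AlphaLISA bead assay after 16 h compound exposure of THP-1 cells; compounds (final up to 57.5 uM) added 1 h before LPS (250 ng/mL) and ATP (1.25 mM) stimulation; lower signal means less secretion.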
HT1080 IDH1KD tx: HT-1080 IDH1 knockdown cell toxicity (counter line); HT-1080 IDH1 knockdown viability, ATP luminescence, 48 h; Potency, µM (series often up to 46.1 µM), inactives show top-dose activity, negative = toxicity, most hits filed as cytotoxic; hit rate 2% among 360,000;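 further: potency means the concentration at half of the fitted maximal effect; 0% = DMSO wells and -100% = cell-free medium wells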
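IDH1KD HT-1080 cells, 750/well, RPMI + 5% FBS; compound pinned after 2 h settling; 48 h, 37 °C; CellTiter-Glo luminescence; % activity normalised to DMSO and no-cell wells; curves fitted, classed by r2 and efficacy.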
HT1080NT lethal: kills 2HG-producing HT-1080-NT fibrosarcoma cells | HT-1080-NT fibrosarcoma viability, CellTiter-Glo ATP luminescence, 48 h | Potency, µM (titrated, usually from 46.1 µM), for inactives: at the highest dose activity, negative = less viability, hits mostly cytotoxic | hit rate 1.6% among 360,000 | AID 686970;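 further: NT is the 2HG producing partner of a matched IDH1 knockdown line; potency means the concentration at half of the fitted maximal effect; 0% = DMSO-treated cells and -100% = media-only wells without cells; nearly all actives have a fitted effect of over 55% in size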
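Viability by CellTiter-Glo luminescence after 48 h compound exposure at 37C of HT-1080-NT cells (750/well, RPMI, 5% FBS). % activity scaled between DMSO wells and medium-only wells, then curve-fitted and categorized by curve class.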
* = called active by the depositor; ? = inconclusive; nt = not tested or not shown; [ ] = remark or other dose. Unless noted, the call rests on the fitted dose curve; in most records, active means well fitted curve in the direction sought with a large enough effect; inconclusive means small, poorly fitted or top-dose-only effect, or another doubt; inactive means no such curve, though single readings can be large; an effect the other way counts as inactive or inconclusive. Unless noted, on the % scale 0 is the no-effect control and ±100 the full control effect.

SMILES	DT40 TDP1 CPT	uPA surface inh	TDP1 cell noCPT	IL-1B inflam inh	HT1080 IDH1KD tx	HT1080NT lethal
CC(=O)Nc1cc(-c2ccc(N3CCN(C)CC3)cc2)cn2c(-c3ccc(F)c(Cl)c3)cnc12	18µM*	nt	?	nt	16µM*	21µM*
CC1(C(=O)Nc2ccc(Cl)c(Cl)c2)CCN1C(=O)Cc1ccc(-c2ccccc2)cc1 (stereo not drawn)	15µM*	nt	18µM*	6	?	?
CC(C)N1CCC(C)(C(=O)Nc2ccc(Cl)c(Cl)c2)C1 (stereo not drawn)	?	nt	?	-2	-8%	-25%
O=C(NCC(c1ccco1)N1CCCC1)c1cc(S(=O)(=O)N2CCOCC2)ccc1Cl (stereo not drawn)	-12%	7%	-15%	-17	0%	-2%
COc1ccc(-c2cn[nH]c2-c2ccc(OCc3ccccc3)cc2O)cc1OC	16µM*	-1%	18µM*	-101*	13µM*	?
CN(CC1CCN(CCc2cccc(C(F)(F)F)c2)CC1)C(=O)c1ccc(F)cc1F	?	-10%	?	-51*	-10%	-2%
CCCCCC(=O)N1C[C@@H](O)[C@H](n2cc(C3CC3)nn2)C[C@@H]1c1ccc(C)cc1	-20%	nt	-27%	11	3%	9%
Cn1cnc(S(=O)(=O)N2CCCCC2c2cc(C(=O)Nc3ccccc3Cl)no2)c1 (stereo not drawn)	-18%	nt	-17%	24	-1%	1%
O=C(O)c1ccccc1N/N=C\c1ccnc2ccccc12	?	-9%	?	62	?	-25%
CC(C)C[C@H](NC(=O)c1[nH]cnc1C(=O)N[C@H](C)c1ccccc1)C(=O)OCc1ccccc1	?	2%	16µM*	29	-20%	-17%
O=C1C2C3C=CC(CC3)C2C(=O)N1c1ccc(F)cc1 (stereo not drawn)	7%	3%	4%	16	12%	8%
COc1ccc(C(C(=O)Nc2ccc(F)cc2)N2CCN(C(=O)c3ccco3)CC2)cc1 (stereo not drawn)	-1%	nt	-15%	12	-8%	-15%
COc1ccccc1-c1ccc2ncnc(Nc3ccccc3)c2c1	21µM*	nt	-94%	nt	nt	nt
Nc1nnnn1CC(=O)N/N=C/c1cc([N+](=O)[O-])ccc1O	-23%	1%	-9%	-2	-18%	-8%
O=C(Nc1cccc(C(F)(F)F)c1)c1cccnc1N1CCN(c2ccccc2)CC1	?	-16%	18µM*	-77*	-2%[9.24 µM]	?
N#Cc1nc(COc2ccccc2Cl)oc1NCCc1ccccc1	?	nt	16µM*	nt	nt	nt
COC(=O)c1cc2sccc2n1Cc1nc(-c2ccc(C)cc2)oc1C	-8%	nt	-4%	nt	nt	nt
CCCC(=O)Nc1ccc(-c2nc3ncccc3o2)cc1C	-17%	nt	-15%	nt	nt	nt
Cc1ccc(N2CCN(C(=O)CCc3nc4ccccc4[nH]3)CC2)c(C)c1	18µM*	-17%	?	-1	-16%	-15%
NNC(=O)COc1cccc(Oc2ccccc2)c1	?	0%	18µM*	-3	-7%	-4%
Cc1ccc(S(=O)(=O)N(C)c2ccc(C(=O)NCC(c3ccccc3)N3CCCC3)cc2)cc1 (stereo not drawn)	?	nt	21µM*	-19	-15%	-1%
COc1ccc(NC(=O)COC(=O)CCOc2ccccc2C)cc1Cl	-28%	2%	-11%	-4	-1%	1%
Cc1ccc(N2C(=O)NC(NC(=O)C3CC3)(C(F)(F)F)C2=O)cc1 (stereo not drawn)	19%	10%	-15%	-8	4%	-4%
c1cncc(-c2nc(-c3ccco3)cs2)c1	?	-3%	?	-2	14%	23%
O/N=C1\CCC\C1=C/c1ccco1	7%	5%	-1%	-1	8%	-1%
SMILES	DT40 TDP1 CPT	uPA surface inh	TDP1 cell noCPT	IL-1B inflam inh	HT1080 IDH1KD tx	HT1080NT lethal
CCOC(=O)c1[nH]c2ccccc2c1NC(=O)c1ccccc1OC	23µM*	nt	15µM*	nt	nt	nt
O=C(c1ccc(F)cc1)N1CCN(c2ccc([N+](=O)[O-])c(N3CCOCC3)c2)CC1	?	-4%	?	-3	14%	4%
Cc1nc2ccccc2n1CCc1nc2c3ccccc3nc(SCc3ccc(C#N)cc3)n2n1	-16%	nt	-6%	nt	nt	nt
CCOc1ccc2nc(NCCCNC(=O)c3cc(OC)c(OC)c(OC)c3)c(C#N)cc2c1	13µM*	-2%	16µM*	-6	10%	3%
CCC(=O)N1CCCC(C(=O)Nc2ccc3cn[nH]c3c2)CC1 (stereo not drawn)	1%	nt	-1%	37	2%	-2%
COc1ccc(S(N)(=O)=O)cc1C(=O)OCC(=O)N1CCCC(C)C1 (stereo not drawn)	0%	4%	-4%	3	8%	2%
O=C(O)CC(c1ccc(C(F)(F)F)cc1)N1Cc2ccccc2C1=O (stereo not drawn)	3%	-2%	-3%	31	5%	0%
CCC(=O)Nc1ccc(NC(=O)c2cc3ccccc3o2)c(OC)c1	?	-11%	10µM*	28	-2%	-4%
CCOCCOC(=O)c1[nH]c2c(c1C)C(=O)CC(c1ccc(N(C)C)cc1)C2 (stereo not drawn)	23µM*	13µM*	?	2	?	1%
O=C(c1cccc(S(=O)(=O)N2CCc3ccccc3C2)c1)N1CCN(c2ccccc2)CC1	?	-2%	?	-9	-22%	0%
Cc1cc2oc(=O)c(CC(=O)NCCCO)c(C)c2c2occ(C(C)(C)C)c12	?	?	-28%	-2	-2%	-6%
COc1ccc(C(=O)N2CCC[C@@]3(CCN(Cc4ccc(C#N)cc4)C3)C2)cc1	-7%	nt	?	nt	nt	nt
Cc1cc(C)c(NC(=O)c2cccc3c2C(=O)N(C2CCCCC2)C3)c(C)c1	?	1%	16µM*	0	-3%	10%
Cc1cccc(N(CC(=O)NCc2ccco2)S(=O)(=O)c2ccccc2)c1	?	nt	-20%	-11	9%	13%
O=C(NCCCN1CCCCC1)c1ccc(CS(=O)c2ccc(Cl)cc2)o1 (stereo not drawn)	-7%	-14%	3%	-2	-2%	-7%

Bioassay records: PubChem, National Center for Advancing Translational Sciences (NCATS)
